The whole screen tested about 1,000 compounds, of which about 200 (20%) were called active. These entries were drawn from the full list. Results with a measured potency or affinity are listed apart. Unmarked numbers belong to inactive results. Rule as the data show it: active = inhibition above about 55%; inactive = the rest.
Molecular target: Dual specificity protein phosphatase 3 (Homo sapiens) (UniProt P51452)
Assay: VHR1 phosphatase inhibitors, biochemical (AID 1878)
Settings: recombinant VHR phosphatase, fluorogenic substrate; at 13.3 µM; hits give high values

Sequence of Dual specificity protein phosphatase 3 (Homo sapiens) (P51452 whole entry, looked up): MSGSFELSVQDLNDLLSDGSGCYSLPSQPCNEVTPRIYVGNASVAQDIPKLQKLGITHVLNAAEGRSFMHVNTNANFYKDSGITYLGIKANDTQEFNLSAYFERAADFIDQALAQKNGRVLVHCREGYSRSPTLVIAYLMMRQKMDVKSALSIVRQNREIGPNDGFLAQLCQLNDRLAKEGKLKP

Row | SMILES | inhibition
1 | CCOc1ccc(CNC(=O)C(=O)c2cn(CC(=O)N3CCOCC3)c3ccccc23)cc1OC | -5.3%
2 | NC(=O)c1cc2ccccc2o/c1=N\NC(=O)c1ccccc1O | 98.4% (active)
3 | CCC1CCCCN1CCCNS(=O)(=O)c1ccc2c(c1)oc(=O)n2C (stereo not given) | -1.5%
4 | CC(C)(C)c1ccc2c(c1)OC(C(=O)N/N=C\c1ccc[nH]1)CO2 (stereo not given) | 6.8%
5 | COC(=O)C1=CN(Cc2ccc(OC)cc2)C=C(C(=O)OC)C1c1ccc(O)c(OC)c1 | 8.4%
6 | O=C(O)CCN1C(=O)/C(=C/c2cn(-c3ccccc3)nc2-c2cccs2)SC1=S | 98% (active)
7 | COc1cccc(CC(NC(C)=O)C(=O)NC2CCN(C(=O)c3ccc(Cl)cc3)CC2)c1 (stereo not given) | 0.6%
8 | S=c1[nH]nc(-c2ccccc2)n1/N=C/c1c[nH]c2ccccc12 | 1.6%
9 | O=C(N[C@@H](Cc1ccccc1)C(=O)N1CCC2(CC1)NCCc1[nH]cnc12)c1cccc(F)c1 | 19.9%
10 | COc1cc(OC)cc(C(=O)NN(CCC#N)C2=NS(=O)(=O)c3ccccc32)c1 | 15.9%
11 | Cc1cc(OCC(=O)Nc2ccc(N3CCN(C(=O)c4ccco4)CC3)cc2)cc(C)c1Cl | 94.6% (active)
12 | C=CCc1cc(Cl)ccc1OCCOCCNC(C)(C)C | -15%
13 | Cc1cc(C)c(S(=O)(=O)NCC2CCC(C(=O)NCCCN3CCC(C)CC3)CC2)c(C)c1 (stereo not given) | -3.9%
14 | CCN(CC)CCNC(=O)CCN1N=C(c2ccccc2)CCC1=O | 2.7%
15 | Cn1c(C(=O)N[C@@H](Cc2ccccc2)C(=O)O)cc2cc(Cl)ccc21 | 3.5%
16 | Cn1nc(C(=O)NCCCN2CCCCC2)c2c1-c1ccccc1S(=O)(=O)C2 | -6.6%
17 | O=C(CCCCCN1C(=O)[C@@H]2Cc3ccccc3CN2C1=O)Nc1ccccc1F | 11%
18 | NC(=O)c1ccc(C(=O)N/N=C/c2cccc(Oc3ccccc3)c2)cc1 | -0.5%
19 | Cc1cccc(C(=O)NCCCn2ccnc2)c1C | -6.9%
20 | CC(C)c1ccc(NS(=O)(=O)c2cccc3cccnc23)cc1 | -1%
21 | CCOC(=O)C1CCCN(CC(=O)Nc2nccs2)C1 (stereo not given) | 23.9%
22 | CC1Cc2cc(-c3csc(N)n3)ccc2O1 (stereo not given) | 7.6%
23 | CC(C)(C)OC(=O)NCC1CCN(S(=O)(=O)Cc2ccccc2)CC1 | -7.1%
24 | O=C(Nc1cccc(Cl)c1)OCCOc1ccccc1 | -0.9%

Row | SMILES | inhibition
25 | CC1CCN(CCCNC(=O)C2CC(=O)N(CCc3ccccc3)C2)CC1 (stereo not given) | -14.3%
26 | O=C(NCc1ccc(F)cc1)C(=O)c1cn(CC(=O)N2CCCC2)c2ccccc12 | -3%
27 | COC(=O)C1(CO)NC(c2ccc(C)cc2)C2C(=O)N(c3ccccc3)C(=O)C21 (stereo not given) | -3.3%
28 | COc1ccc(-c2nn(CCC#N)cc2C(=O)Nc2ccccc2Cl)cc1 | 2.2%
29 | CCN1CCN(CCCNC(=O)CNC(=O)c2nn(-c3ccc(OC)cc3OC)c(=O)c3ccccc23)CC1 | 38.3%
30 | COc1cc(C(=O)NCCC(=O)NCc2c(F)cc(F)cc2F)cc(OC)c1OC | 21.2%
31 | COc1cccc(CNCCc2ccc3c(c2)OCO3)c1OC | 26.4%
32 | Cc1ccc(NC(=O)COc2cccc(-n3cnnn3)c2)cc1[N+](=O)[O-] | -11.9%
33 | O=C(Nc1ccccc1C(=O)O)c1ccc2c(c1)C(=O)N(c1cccc([N+](=O)[O-])c1)C2=O | 2.4%
34 | Nc1c2c(nc3c1CCCC3)CCCC2 (tested in a mixture with another compound) | -12.1%
35 | CCc1ccc(-c2cc(C(=O)NN3CCOCC3)c3ccccc3n2)s1 | -11.9%
36 | COc1ccccc1N1CCN(S(=O)(=O)c2ccc3c(c2)CC(C)N3C(C)=O)CC1 (stereo not given) | 2.4%
37 | CCOc1cc(/C=N/NC(=O)c2ccc(-c3csc(Nc4ccc(C)cc4)n3)cc2)ccc1OCC(=O)O | 75.5% (active)
38 | CCOC(=O)c1sc2ncnc(Nc3cccc(C(=O)O)c3)c2c1C | -6.2%
39 | CCOc1ccc(CCNC(=O)CS(=O)Cc2nc(-c3ccc(OC)c(OC)c3)oc2C)cc1OCC (stereo not given) | 8.4%
40 | CCCCN(CCCC)CCNC(=O)CN1C(=O)COc2ccc(S(=O)(=O)N3CCOCC3)cc21 | -18%
41 | CN(c1ccc(C(=O)N2CCCCC2)cc1)S(C)(=O)=O | 27%
42 | COc1cc(NC(=O)c2cnc(NCc3ccccc3)nc2C)cc(OC)c1OC | -1.7%
43 | COc1cc(/C=N/NC(=O)c2ccc3c(c2)OCO3)ccc1O | -2%
44 | CCC(C)(C)NC(=O)CN(C(=O)CCC(=O)Nc1nccs1)c1ccc2c(c1)OCCO2 | 1.8%
45 | CC(C)OCCCNC(=S)Nc1ccc(S(N)(=O)=O)cc1 | 54.9% (active)
46 | O=C(CCNS(=O)(=O)c1ccccc1)N1CCCCCC1 | 7.7%
47 | COc1ccc(NC(=O)CN(CC(=O)Nc2ccc(OC)cc2)C(C)(C)CO)cc1 | 10.8%
48 | C=CCC(=O)NC1CC(C)(C)Cc2c1cnn2-c1ccc(C)cc1 (stereo not given) | -12.1%

Row | SMILES | inhibition
49 | Cc1cc(C)cc(NCc2cc(=O)oc3cc(C)c(O)cc23)c1 | 8.5%
50 | Oc1ccc(C23CC4CC(CC(C4)C2)C3)cc1O | 5.9%
51 | O=c1c2c3nc4ccccc4nc3n(-c3ccc4c(c3)OCCO4)c2ncn1C1CCCC1 | 96.5% (active)
52 | CCC1CN(C(=O)NCc2ccc(F)cc2)c2ccccc2O1 (stereo not given) | 7.8%
53 | CC1(C(=O)O)CCC(C(=O)NC2CCCCCC2)C1(C)C (stereo not given) | -1.3%
54 | COc1ccc(/C=C2\SC(=S)N(CCC(=O)Nc3cccc(C(=O)O)c3)C2=O)cc1 | 86.4% (active)
55 | CN(C)C(=O)OCC1COc2ccccc2O1 (stereo not given) | 0.1%
56 | CC(=O)COC(=O)C1=NN(c2ccccc2)C(=O)CC1 | 8.8%
57 | CC1CCCN(CCCNC(=O)C2CC(=O)N(CCc3ccccc3)C2)C1 (stereo not given) | -5.4%
58 | COc1ccc(C(=O)/C=C2/C(=O)Nc3ccccc32)cc1OC | 13.2%
59 | O=C(CCCN1C(=O)C(c2ccccc2)Oc2cccnc21)Nc1ccccc1Cl (stereo not given) | 4.6%
60 | Cn1nc([N+](=O)[O-])c2c(-c3nc4ccccc4s3)c(N)n(C3CCCCC3)c2c1=O | 97.9% (active)
61 | CN(C)CCNC(=O)c1cccc(S(=O)(=O)Nc2ccc(F)cc2)c1 | -5.8%
62 | COc1cccc(-c2coc3cc4oc(=O)c(CCC(=O)O)c(C)c4cc23)c1 | -0.1%
63 | CCN1CCN(Cc2nnc(-c3ccc(C)cc3)o2)CC1 | -3.3%
64 | C/C=C/c1ccc(OCC(O)CNCCc2ccc(OC)cc2)c(OC)c1 (stereo not given) | 11.7%
65 | NS(=O)(=O)c1ccc(NC(=O)c2cccc(N3C(=O)c4ccccc4C3=O)c2)cc1 | 93.1% (active)
66 | C=CCN(C(=O)CNC(=O)c1cccs1)C(C(=O)NC(C)(C)C)c1ccccc1 (stereo not given) | -6%
67 | COc1ccccc1CCNC(=O)c1cc(-c2ccncc2)nc2ccc(Br)cc12 | 70.1% (active)
68 | CC(=O)Nc1c(-c2ccccc2)c2cc(Br)ccc2[nH]c1=O | -0.4%
69 | CC1CCCCN1CCCNC(=O)CCCN1C(=O)c2cccnc2Sc2ccccc21 (stereo not given) | -12.7%
70 | CCC(N)Cc1c[nH]c2ccccc12 (stereo not given) | 14.4%

From PubChem BioAssay AID1878 (Sanford-Burnham Center for Chemical Genomics, 2009)
